# The panel holds about 83,000 compounds, 20% with a hit somewhere; the sample as a whole holds those more often.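 Interpretation: 100, growth as untreated; towards 0, rising growth inhibition; 0, no net growth; 0 to -100, cell death. Compounds scoring below 10 were considered active.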 Unmarked numbers belong to inactive results. The source made the active and inactive calls.
# Key:
# Experiment in all cases: NCI-60 one-dose screen, 48 h (100 = growth as untreated, 0 = no growth, -100 = all killed)
# Conditions in all cases: 10 µM unless noted
# HCT-15 colon = system: HCT-15 colon
# HT29 colon = system: HT29 colon
# SNB-75 CNS = system: SNB-75 CNS
# SNB-19 CNS = system: SNB-19 CNS
# U251 CNS = system: U251 CNS
# PC-3 prostate = system: PC-3 prostate
# SK-MEL-5 melanoma = system: SK-MEL-5 melanoma
# LOX IMVI melanoma = system: LOX IMVI melanoma
# SK-MEL-28 melanoma = system: SK-MEL-28 melanoma
SMILES,growth (HCT-15 colon),growth (HT29 colon),growth (SNB-75 CNS),growth (SNB-19 CNS),growth (U251 CNS),growth (PC-3 prostate),growth (SK-MEL-5 melanoma),growth (LOX IMVI melanoma),growth (SK-MEL-28 melanoma)
Cc1cccc(C)c1NC(=O)CSC(=S)N1CCN(CCOCCO)CC1,105%,93.6%,96.7%,99%,104%,99.7%,110%,96%,105%
Cc1cccc(C)c1NCc1nc(-c2ccccc2)n[nH]1,101%,103%,89.7%,94.7%,101%,100%,102%,97.9%,96.8%
COc1cc(/C=C2\C(=O)N(CC(O)COc3cc(O)c4c(=O)cc(-c5ccccc5)oc4c3)c3ccccc32)cc(OC)c1O (stereo unspecified),59.1%,88.2%,81.1%,92.2%,91.6%,61.1%,50%,80.2%,92%
O=C1CCC/C=C\C[C@H]2C=C(Cl)C(=O)/C2=C/C[C@H](CCCCC(F)(F)F)OC(=O)CCC/C=C\C[C@H]2C=C(Cl)C(=O)/C2=C/C[C@H](CCCCC(F)(F)F)O1,1.46% [7.5 µM] (active),-50.5% [7.5 µM] (active),-1.55% [7.5 µM] (active),-37.9% [7.5 µM] (active),-67.7% [7.5 µM] (active),-44.8% [7.5 µM] (active),-94.1% [7.5 µM] (active),-80.2% [7.5 µM] (active),-52.6% [7.5 µM] (active)
Nc1ncnc2nc(Br)[nH]c12,108%,102%,87.2%,101%,89.4%,78.3%,100%,93.7%,114%
CCN1CCN(c2nc(C)cc(N(CCCNc3ccnc4cc(Cl)ccc34)Cc3ccco3)n2)CC1,17.9%,11.4%,66.8%,73.1%,42.2%,53.9%,-37.8% (active),9.87% (active),-63.7% (active)
COc1ccc(-c2nc(SCC(=O)Nc3ccc(C(C)=O)cc3)[nH]c(=O)c2C#N)cc1,103%,101%,88.3%,96.5%,89.4%,88%,100%,96.2%,101%
Cc1ccc(C)c2c1CCC2C(C)C (stereo unspecified),109%,105%,88.4%,101%,96.7%,90.1%,98.5%,96%,103%
Cc1cc(Cl)nc(N(CCCNc2ccnc3cc(Cl)ccc23)Cc2ccco2)n1,18.3%,8.64% (active),59.6%,31.5%,26.9%,5.4% (active),-82.6% (active),10.7%,16.1%
C=C1C(=O)O[C@H]2[C@H]1CC/C(COC(=O)NCCc1c[nH]c3ccccc13)=C\CC[C@@]1(C)O[C@@H]21,-9.58% (active),-39.8% (active),61.3%,56.9%,59.9%,35.1%,12.8%,-63.2% (active),-17.6% (active)
COc1ccc(C2(Cl)c3ccccc3N(c3ccccc3)c3ccccc32)cc1,8.52% (active),3.7% (active),3.72% (active),6.63% (active),-87.5% (active),-24.4% (active),-87.3% (active),-84.3% (active),-74.7% (active)
Cn1cc(-c2csc(-c3cn(CCNC(=O)OC(C)(C)C)c4ccccc34)n2)c2cccnc21,60.1%,90.9%,88.5%,94.3%,83.1%,36.9%,20.1%,82.4%,94.3%
Cc1cc(N(CCCNc2ccnc3cc(Cl)ccc23)Cc2ccco2)nc(Cl)n1,48.5%,22.1%,66%,75.1%,60.7%,49%,-8.23% (active),42.2%,77.7%
Cc1ccc(-c2nn(Cc3cn(-c4cc(C)nc5ccccc45)nn3)c3ncnc(N)c23)cc1,57%,49.8%,15.5%,53.2%,71.8%,49%,40.7%,52.4%,68.7%
